High-throughput results as filed in PubChem.
This excerpt belongs to a sample that is enriched for hits.
Giardia FBPA inh: blocks Giardia fructose-bisphosphate aldolase activity; A8B2U2; hit rate 0.71% among 290,000; purified Giardia FBPA; Potency, µM (series often up to 59.6 µM), hits mostly inhibitors; AID 2451; note: nearly all actives have a fitted effect of over 55% in size
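40 nM FBPA preincubated 10 min at RT with compound (up to 57.5 uM final), then substrate plus GAPDH/TPI/NAD/arsenate coupling and diaphorase/resazurin added. Fluorescence read after 20 min at RT, 525/598 nm.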
Shiga inhibitor: inhibitors of Shiga toxin in Vero cells; Vero cells, Shiga toxin protein synthesis inhibition reporter; inhibition, % at 38.7 µM; hit rate 9.2% among 290,000; in the data active = inhibition mostly above about 28%, no sharp cut-off; inactive = mostly below about 43%
RE007 growth inh: less growth of the S. pombe RE007 Vpr strain. S. pombe RE007 Vpr strain, BacTiter-Glo ATP luminescence, 24 h. Potency, µM (top dose mostly 92.2 µM), most hits filed as inhibitors. hit rate 0.21% among 360,000. AID 651644; active = well fitted falling curve with a large enough effect; inconclusive = small, poorly fitted or top-dose-only effect; inactive = no such curve, though single readings can be large or run the other way; note: nearly all actives have a fitted effect of over 50% in size
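Fission yeast RE007 carrying one integrated HIV-1 vpr copy, seeded at OD 0.01 in PMG+AL medium with 23 nL pinned compound. Grown 24 h at 30 degrees; viability read by BacTiter-Glo luminescence after 5 min.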
LmPK inh: inhibitors of Leishmania mexicana pyruvate kinase | Q27686 | hit rate 0.37% among 290,000 | purified LmPK, Kinase-Glo ATP luminescence, 1 h | AID 1721 | Potency, µM (titrated, usually from 57.5 µM), hits mostly inhibitors
Target sequence (Q27686 whole entry, looked up): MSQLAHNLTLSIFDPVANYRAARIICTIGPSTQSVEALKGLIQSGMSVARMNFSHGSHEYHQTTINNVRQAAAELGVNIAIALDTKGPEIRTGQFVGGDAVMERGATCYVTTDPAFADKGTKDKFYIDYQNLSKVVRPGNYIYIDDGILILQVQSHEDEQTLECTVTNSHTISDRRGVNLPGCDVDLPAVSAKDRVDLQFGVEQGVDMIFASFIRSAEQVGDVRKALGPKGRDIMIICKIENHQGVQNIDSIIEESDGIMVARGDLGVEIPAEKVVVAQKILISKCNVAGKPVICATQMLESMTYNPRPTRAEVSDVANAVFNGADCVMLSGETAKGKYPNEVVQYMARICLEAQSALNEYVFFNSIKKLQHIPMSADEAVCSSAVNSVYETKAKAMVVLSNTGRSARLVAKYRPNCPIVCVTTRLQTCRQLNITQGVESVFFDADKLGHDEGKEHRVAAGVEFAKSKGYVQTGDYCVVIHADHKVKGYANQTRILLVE
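Purified LmPK (0.1 nM) with 0.5 mM PEP and 0.1 mM ADP in imidazole buffer pH 7.2 with MgCl2/KCl, 1 h at room temperature. ATP formed was read by luciferase luminescence and normalized to no-enzyme and uninhibited controls.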
Cycloheximide cs: affects cycloheximide protein synthesis inhibition readout, counter-screen. cell reporter, cycloheximide protein synthesis inhibition counterscreen. max response, %. hit rate 12% among 300,000; in the data active = max response mostly above about 13%, no sharp cut-off; inactive = mostly below about 14%; note: read at 38.3 µM for the half of the compounds with a filed dose
TbPYK inhibitor: blocks Trypanosoma brucei pyruvate kinase | Potency, µM (highest dose often 76.8 µM), usual class: inhibitors | AID 624173 | Q57TT1 | TbPYK enzyme, Kinase-Glo Plus ATP luminescence, 45 min | hit rate 0.12% among 410,000; note: nearly all actives have a fitted effect of over 50% in size
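Quantitative HTS: titrated library compounds versus trypanosomal pyruvate kinase in TEA buffer (pH 7.2) containing KCl, MgCl2, BSA and Tween-20. Reactions were initiated with ADP, 130 uM final. Kinase-Glo Plus luminescence was read after 45 min at RT.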
Of the large screens only hits and unclear results are named; the others gave an inactive call. Unless noted, calls come from the whole dose curve; as a rule, active = well fitted curve in the direction sought with a large enough effect; inconclusive = small, poorly fitted or top-dose-only effect, or another doubt; inactive = no such curve, though single readings can be large; an effect the other way counts as inactive or inconclusive.

Cc1[nH]n(-c2ccccc2)c(=O)c1C(C[N+](=O)[O-])c1ccc(F)cc1 (configuration not stated)	Giardia FBPA inh inconclusive, RE007 growth inh inconclusive
Cc1cc(N/C=C/C(=O)c2cccs2)ccc1F	Shiga inhibitor 97, LmPK inh inconclusive, Cycloheximide cs 29
CCOc1ccccc1-c1nc(-c2ccc(NC(=O)c3ccc(Br)o3)cc2)no1	Cycloheximide cs 44.3
Cc1c(Cl)cccc1-n1c(-c2cccnc2)n[nH]c1=S	LmPK inh inconclusive, TbPYK inhibitor 7.1µM
O=c1c(S(=O)(=O)c2cccc(Cl)c2)cn(Cc2ccccc2)c2cc(N3CCCCC3)c(F)cc12	none (no result: Giardia FBPA inh, Shiga inhibitor, RE007 growth inh, LmPK inh, Cycloheximide cs)
CC(Oc1ccc(F)cc1)C(=O)Nc1ccc2ccccc2c1 (configuration not stated)	none
COc1ccccc1CN(Cc1nc2ccccc2c(=O)[nH]1)C(=O)Nc1ccc(C)cc1	Cycloheximide cs 19.3
CCOC(=O)C1CCCN(C2=NC(=O)/C(=C/c3ccc(O)c(OC)c3)S2)C1 (configuration not stated)	Cycloheximide cs 14
COC(=O)c1ccc(NC(=O)c2cccc(NC(=O)c3ccco3)c2)cc1	none
COc1ccc(N2CCN(C(=O)c3cc(=O)c4cc(C)ccc4o3)CC2)cc1	none
O=C(CCc1nnc(Cc2cccc(C(F)(F)F)c2)o1)NCCc1ccccc1F	Shiga inhibitor 126, Cycloheximide cs 29
Nc1nc(-c2ccc(Cl)cc2)nn1C(=O)c1cccnc1	Shiga inhibitor 31, Cycloheximide cs 25
Cc1ccc(NC(=O)c2c(Cl)n(C)c3ccccc23)cc1	Cycloheximide cs 30
C=CCN(CC=C)C(=O)c1ccc(OC2CCN(S(=O)(=O)N(C)C)CC2)cc1	Shiga inhibitor 87, Cycloheximide cs 53
Cc1cc(C)nc(N/N=C/c2cccc(Cl)c2)n1	Cycloheximide cs 18
Cc1cnc2c3c(cc(Cl)c2c1)-c1ccccc1S(=O)(=O)N3	Shiga inhibitor 54, Cycloheximide cs 73 (no result: Giardia FBPA inh, RE007 growth inh, LmPK inh, TbPYK inhibitor)
O=C(c1cccc(Cl)c1)N(Cc1cccc(F)c1)C1CCS(=O)(=O)C1 (configuration not stated)	none (no result: Giardia FBPA inh, Shiga inhibitor, RE007 growth inh, LmPK inh, Cycloheximide cs)
Cc1nc(C)n(CC(=O)N2CCCC(C(=O)c3cccc4ccccc34)C2)n1 (configuration not stated)	Cycloheximide cs 14
c1ccc(NCc2nc3ccccc3n2CCOc2ccccc2)cc1	Shiga inhibitor active, Cycloheximide cs 16
CC(C)(C)OC(=O)COc1ccc(/C=N/NC(=O)CN2CCCCC2)cc1	Shiga inhibitor 88, Cycloheximide cs 45
COc1cccc(/C=N/n2nnnc2N)c1O	Shiga inhibitor 59, Cycloheximide cs 21
COc1ccccc1/C=C1\Cc2ccccc2C1=O	Shiga inhibitor 51, Cycloheximide cs 32
COc1ccc(-c2nnnn2CCc2ccccc2)cc1	Cycloheximide cs 19
Cc1ccc2c(C)c(C(=O)N3CCN(Cc4ccc5c(c4)OCO5)CC3)oc2c1C	Shiga inhibitor 74.7, Cycloheximide cs 32.2
COc1ccc(Br)cc1S(=O)(=O)NCc1ccccn1	none
Cc1nc(NC(=O)c2ccccc2O)sc1C	Cycloheximide cs 18
CO[C@H]1COC(=O)[C@H]2CCCN2C(=O)[C@@H](C)COC(=O)C/C=C\[C@@H]1C	none (no result: Shiga inhibitor, RE007 growth inh, LmPK inh, Cycloheximide cs, TbPYK inhibitor)
CCCCc1c2ccccc2nc2[nH]c3ccccc3c12	none (no result: Shiga inhibitor, RE007 growth inh, LmPK inh, Cycloheximide cs, TbPYK inhibitor)
COc1ccccc1CN1CC[C@@]2(CCCN(C(=O)c3cccn3C)C2)C1	none (no result: Shiga inhibitor, RE007 growth inh, LmPK inh, Cycloheximide cs)
Cc1ccc(CCNC(=O)CCn2nc(-c3ccc(C)cc3)ccc2=O)cc1	none (no result: Giardia FBPA inh, Shiga inhibitor, RE007 growth inh, LmPK inh, Cycloheximide cs)
N=c1c2ccccc2nc2n1CCCCC2	none (no result: Giardia FBPA inh, Shiga inhibitor, LmPK inh, Cycloheximide cs)
COc1ccc(C(CC(=O)c2ccc(C)cc2)Nc2ccc([N+](=O)[O-])cc2)cc1 (configuration not stated)	Cycloheximide cs 28
Cc1ccc(S(=O)(=O)N(C)C[C@@H]2Oc3ccc(NS(C)(=O)=O)cc3CC(=O)N([C@H](C)CO)C[C@@H]2C)cc1	none (no result: Giardia FBPA inh, Shiga inhibitor, LmPK inh, Cycloheximide cs)
COc1ccc(C(=O)N=c2sc3c(C)ccc(OC)c3n2C)cc1	Shiga inhibitor 66, Cycloheximide cs 37
O=C(Nc1cccc2cccnc12)c1ccc(Br)cc1	Cycloheximide cs 31 (no result: Giardia FBPA inh, RE007 growth inh, LmPK inh, TbPYK inhibitor)
CCCn1c(SCc2nc3ccccc3s2)n[nH]c1=O	Shiga inhibitor 90, Cycloheximide cs 53
Brc1ccc(Cn2c(-c3cncs3)nc3ccccc32)cc1	Shiga inhibitor 94, Cycloheximide cs 33
COc1ccc(NC(=O)c2ccncc2)cc1S(=O)(=O)N1CCCCC1	none (no result: Giardia FBPA inh, Shiga inhibitor, LmPK inh, Cycloheximide cs)
O=C1CSC(=O)N1CC(O)COc1ccc(Cl)cc1 (configuration not stated)	Shiga inhibitor 86, Cycloheximide cs 39
CCOc1ccccc1Nc1nc(-c2sc(C)nc2C)cs1	Shiga inhibitor 48, Cycloheximide cs 19
O=C(CSCc1ccc(Cl)cc1)N/N=C/c1ccccc1	Giardia FBPA inh 18µM
Cc1ccc2c(C)c(C(=O)N3CCC(O)(c4ccccc4)CC3)oc2c1C	none
O=C(NC1CCCC1)c1cc(-c2ccc(Cl)cc2Cl)on1	Shiga inhibitor 105, Cycloheximide cs 44 (no result: Giardia FBPA inh)
NCCC[C@@H](CC(=O)N[C@@H]1CCCC[C@H]1C(=O)N[C@H](CC(=O)N[C@@H](CCC(=O)O)CC(=O)O)Cc1c[nH]c2ccccc12)NC(=O)C[C@H](Cc1ccccc1)NC(=O)[C@@H]1CNCC[C@H]1N	none (no result: Shiga inhibitor, RE007 growth inh, LmPK inh, Cycloheximide cs, TbPYK inhibitor)
Cc1cccc(N=N/C(=C\O)C(=O)c2ccc(Br)cc2)c1	RE007 growth inh inconclusive
O=C(NCCc1ccccc1F)C1CCCN1S(=O)(=O)c1ccc2ccccc2c1 (configuration not stated)	Cycloheximide cs 21
Cc1oc(C(C)(C)C)cc1C(N)=O	none
O=[N+]([O-])c1ccc(N2CCN(c3ccccn3)CC2)c(Cl)c1	Shiga inhibitor 58.7
Cc1cccc(NC(=O)Cc2ccc(-c3ccccc3)cc2)n1	none
CC(=O)c1c(C)[nH]c(C(=O)CSc2ccc(F)cc2)c1C	Shiga inhibitor 98, Cycloheximide cs 49
CCC(=O)c1ccc(OCC(O)Cn2nc(C)cc2C)cc1 (configuration not stated)	none (no result: Giardia FBPA inh)
Cc1cc(C(=O)OCC(=O)c2cccs2)ccc1[N+](=O)[O-]	none (no result: Giardia FBPA inh, Shiga inhibitor, LmPK inh, Cycloheximide cs)
COc1ccc2cc3cc(C(=O)N4CCCCC4C)oc3nc2c1 (configuration not stated)	Shiga inhibitor 64, Cycloheximide cs 34 (no result: Giardia FBPA inh)
COc1ccc(C(=O)NNC(=O)Cc2nc3ccccc3n2C)cc1	none (no result: Giardia FBPA inh, Shiga inhibitor, LmPK inh, Cycloheximide cs)
Cc1ccc(-n2cc3c(=O)n(C)c(=O)n(C)c3c2)cc1C	Giardia FBPA inh inconclusive, Cycloheximide cs 21
CCOC(=O)c1sc(NC(=O)CCC(=O)O)nc1C	none
Cc1cc(/C=C2\C(=O)NC(=O)N(Cc3ccco3)C2=O)c(C)n1-c1ccc(O)cc1	Cycloheximide cs 17
COc1ccccc1NC(=O)Nc1nnc(C(C)c2ccccc2)s1 (configuration not stated)	none
